Screens from PubChem BioAssay.
In the library only some 11% were active in any assay of this set; here they are far more common.
HCV inhibitor: inhibitors of hepatitis C virus infection | Huh7.5.1 HCVcc-Cre infection, luciferase reporter, 44 h | Potency, µM (highest dose often 41.8 µM), inactives show at the highest dose activity change, negative = inhibition, usual class: inhibitors | hit rate 3.4% among 340,000 | AID 651820; further: on the % scale 0 is the no-effect control and ±100 the full control effect
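After 44 h co-culture of compound, cells and HCVcc-Cre (~0.5 moi), substrate is added for 15 min at room temperature and luciferase measured over 15 sec. Cells were seeded at 1,000/well and pre-cultured 4 h.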
NS1 function inh: blocks influenza NS1 protein function; Potency, µM (titrated, usually from 46.1 µM), inactives show at the top dose activity, positive = more growth; hit rate 0.4% among 270,000; AID 2326; calls by dose curve; further: actives are rising curves; nearly all actives have a fitted effect of over 50% in size
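In this qHTS, NS1 from influenza A is expressed in budding yeast, where it slows growth. Cells are switched from glucose to 2% galactose medium (pH 6.0, -URA), treated with compound, and growth recovery is read at OD600.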
VACV Venus inh: inhibitors of vaccinia virus (Venus reporter); Potency, µM (doses to about 36.5 µM), for the others: at the highest dose activity change, negative = inhibition, most hits filed as inhibitors; Vaccinia virus Venus reporter expression, fluorescence; AID 720580; hit rate 0.46% among 330,000; calls by dose curve; tested in A549 cells; further: on the % scale 0 is the no-effect control and ±100 the full control effect; nearly all actives have a fitted effect of over 30% in size
Pf growth 96h: P. falciparum growth inhibition at 96 hour, primary screen for plastid delayed-death inhibitors | P. falciparum luciferase reporter growth, 96 h | Potency, µM (doses to about 28.7 µM), for inactives: at the highest dose activity change, negative = inhibition, hits mostly inhibitors | hit rate 6.9% among 320,000 | AID 504834; further: on the % scale 0 is the no-effect control and ±100 the full control effect
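Readout is luminescence from an integrated firefly luciferase in P. falciparum. Red cells, 2% hematocrit and 0.05% parasitemia final, were cultured with compound through two parasite generations (96 hours) at 37 C, 5% CO2.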
Pf growth 48h: inhibits P. falciparum growth in the first generation, 48 h; P. falciparum luciferase growth in erythrocytes, 48 h; Potency, µM (doses to about 28.7 µM), without a hit: at the top dose activity change, negative = inhibition, actives largely listed as inhibitors; hit rate 5.9% among 310,000; further: on the % scale 0 is the no-effect control and ±100 the full control effect
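Luciferase-expressing parasites in RBCs, 2% Hct / 0.1% parasitemia final; RPMI 1640 + 0.5% Albumax; 37 C, 5% CO2, one generation; luminescence read-out, lower signal = inhibition.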
VACV mCherry inh: vaccinia inhibition (mCherry reporter); Vaccinia virus mCherry reporter infection, fluorescence; Potency, µM (highest dose often 36.5 µM), for the others: at the highest dose activity change, negative = inhibition, hits mostly inhibitors; hit rate 0.63% among 310,000; AID 720579; calls by dose curve; tested in A549 cells; further: on the % scale 0 is the no-effect control and ±100 the full control effect; nearly all actives have a fitted effect of over 35% in size
Active calls of the source: *; i = inactive; ? = inconclusive; . = not tested or not shown; [ ] = another dose, or the depositor's remark. Unless noted, the call rests on the fitted dose curve; in most records, active means well fitted inhibition curve with a large enough effect; inconclusive means small, poorly fitted or top-dose-only effect, or another doubt; inactive means no such curve, though single readings can be large or run the other way. Potency means the concentration at half of the fitted maximal effect.

SMILES	HCV inhibitor	NS1 function inh	VACV Venus inh	Pf growth 96h	Pf growth 48h	VACV mCherry inh
CNC(=O)c1ccc(-n2nc(C)cc2-c2ccccc2)cc1	-6%	18%	-10%	?	1.7µM*	-22%
COc1ccc(C2c3ccc4ccccc4c3Oc3ncn(CCO)c(=N)c32)cc1 (configuration not stated)	?	3%	-25%	0%	?	-11%
Cc1ccc(C)c(NC(=O)CN(C)C(=O)c2ccc(-c3cccc(C(F)(F)F)c3)o2)c1	-7%	.	-6%	1.3µM*	1.9µM*	-23%
COc1ccc2[nH]cc(CCNC(=O)Cc3c(F)cccc3Cl)c2c1	?	14%	-12%	?	?	-5%
CNC(=O)COC(=O)c1ccc([N+](=O)[O-])cc1Cl	-6%	-5%	-2%	22%	15%	i
O=C(COc1ccccc1)Nc1ccc(S(=O)(=O)N2CCCC2)cc1	-13%	-1%	-3%	?	.	i
CC1CCCCN1C(=O)C(=O)c1cn(CC(=O)N2CCCCCC2)c2ccccc12 (configuration not stated)	-3%	0%	-1%	13µM*	?	i
O=C1c2oc3ccc(Cl)cc3c(=O)c2C(c2ccco2)N1CCN1CCOCC1 (configuration not stated)	-10%	-3%	5%	?	8.3µM*	i
Cc1noc(C)c1S(=O)(=O)N1CCC(C(=O)N2CCN(c3ccccc3Cl)CC2)CC1	-9%	?	-15%	?	?	-16%
C[C@@H]1CC[C@H]2[C@H](C)C3[C@H](C[C@H]4[C@@H]5CC=C6C[C@@H](O)CC[C@@]6(C)[C@@H]5C[C@@H](O)[C@]34C)N2C1 (some centres not stated)	.	-6%	.	.	.	.
Cc1sc2ccccc2[n+]1CCCC[n+]1c(C)sc2ccccc21	.	.	?	.	.	2.8µM*
COc1ccccc1C(=O)NC(=S)NNC(=O)c1sc2ccccc2c1Cl	-6%	25%	2%	?	26%	-9%
Cc1cc(OC(F)F)ccc1NC(=S)NCCc1ccccc1	-1%	-1%	-6%	-13%	0%	i
O=C(N/N=C/c1ccc(O)cc1O)c1ccncc1	?	-3%	.	12µM*	?	.
Cc1ccc(O)c(/C=N/NC(=O)c2[nH]ncc2Br)c1	?	3%	-14%	?	-63%	-13%
CCOc1ccccc1N1CCN(CC(=O)Nc2ccnn2C2CCCC2)CC1	13µM*	.	.	-18%	-26%	.
O=C(NCc1ccccc1)C(c1ccc(-c2ccccc2)cc1)N1CCN(C(=O)C2CCCO2)CC1 (configuration not stated)	.	.	?	.	.	2.8µM*
CCNC(=S)N1CCN(c2nc(-c3ccc(F)cc3)cs2)CC1	?	12%	.	8%	-11%	.
CCOC(=O)c1c(NC(=O)COC(=O)c2ccc(O)cc2)sc(C(=O)N(C)C)c1C	?	-9%	.	?	12µM*	.
Cc1cc2ccccc2nc1SCC(=O)N1CCCC1	1µM*	-70%	.	?	16%	.
Cc1noc2ncnc(Sc3ccc(Cl)cc3)c12	?	-49%	-3%	-16%	-7%	.
Cc1ccccc1N=C1NC(=O)C(CO)(CO)S1	14%	11%	.	-35%	-5%	.
CC(=O)c1ccc(OCc2cc(C(=O)N(C)C3CCOC3)no2)cc1 (configuration not stated)	-4%	2%	.	12µM*	5%	.
CC(=O)c1cn(-c2ccc(Cl)cc2)c(=O)n(Cc2ccc(F)cc2)c1=O	-1%	0%	-16%	?	?	i
C[C@@H]1CCCCO[C@@H](CN(C)C(=O)Nc2ccc3c(c2)OCO3)[C@@H](C)CN([C@H](C)CO)C(=O)c2cc(N(C)C)ccc2O1	.	.	-9%	.	.	-13%
SMILES	HCV inhibitor	NS1 function inh	VACV Venus inh	Pf growth 96h	Pf growth 48h	VACV mCherry inh
c1ccc(-c2nccc(-c3ccco3)n2)nc1	-5%	-1%	-12%	?	-24%	?
CC(C)NCC(O)COC1C2CC3CC(C2)CC1C3 (configuration not stated)	28%	3%	-8%	4%	8.3µM*	i
CC(=O)c1cccc(NC(=O)N2CCCC2C(=O)Nc2cccc(C)c2C)c1 (configuration not stated)	-10%	-1%	-4%	2.9µM*	3%	-10%
CC(C)(C)CNC(=O)C1(C)CCN1C(=O)c1ccccc1CCc1ccccc1 (configuration not stated)	.	.	-21%	.	.	3%
CCOc1cc(NC(=O)c2ccco2)c(OCC)cc1NC(=O)Cc1cccc(OC)c1	13µM*	-9%	-21%	1%	4.7µM*	.
CCOc1ccc(N=C2C(=O)N(CN3CCOCC3)c3ccccc32)cc1	-9%	0%	0%	13µM*	4%	.
CC(=O)Nc1nc2c(ccc3ccccc32)s1	?	-7%	.	10µM*	47%	.
O=C(CS(=O)(=O)c1ccccc1)N1CCCCC1	1%	1%	-14%	2.6µM*	10%	i
Cn1c2c(c(=O)n(C)c1=O)C(NC(=O)c1cccs1)(C(F)(F)F)C(=O)N2 (configuration not stated)	16%	2%	0%	-4%	34%	-9%
COc1ccc(CN(C2CCCCC2C)S(=O)(=O)c2ccc(S(=O)(=O)N(C)C)cc2)cc1OC (configuration not stated)	13%	?	-13%	?	13µM*	-29%
O=C(Nc1nnc(-c2ccc3c(c2)CCCC3)o1)c1ccccc1	?	-36%	?	?	?	10µM*
Cc1cc(N2CCOCC2)nc2ccc(NC(=S)NC(C)C)cc12	?	-4%	.	24%	1%[0.00184 µM]	.
CCNc1nc(NCC)nc(OCCOC(=O)c2ccccc2)n1	?	-13%	.	?	-17%	.
COc1ccccc1Nc1nn2c(=O)c3ccc(C(=O)NCc4cccnc4)cc3nc2s1	.	-3%	.	8%	30%	.
COc1ccccc1CNC(=O)COC(=O)C1=COCCO1	19%	-2%	0%	5.2µM*	4%	i
COc1cccc(-c2nn(-c3ccc(C)cc3)cc2C(=O)N(C)CC(=O)Nc2cccc(F)c2)c1	?	.	?	15µM*	5.2µM*	-28%
O=C(O)c1ccc(NC(=O)c2cccc(S(=O)(=O)Nc3ccc(C(=O)O)cc3)c2)cc1	12%	4%	.	216%	3%	.
CCOC(=O)N1CCN(S(=O)(=O)N2CCCC(C(=O)NCc3ccccc3Cl)C2)CC1 (configuration not stated)	-6%	-14%	.	12µM*	6%	.
CCOC(=O)c1c(NC(=O)Cn2c(=O)oc3ccccc32)oc(C)c1C(C)=O	1%	-3%	-17%	?	-8%	.
COCCN(Cc1cc2cc(C)cc(C)c2nc1Cl)C(=O)Nc1ccccc1	?	3%	-20%	0%	?	?
